Mtb hypoxia inh: inhibitors of hypoxia-regulated fluorescent reporter in Mycobacterium tuberculosis | 300,000 tested, 0.1% active | M. tuberculosis hypoxia-regulated fluorescent reporter, fluorescence | fluorescence inhibition, % (concentration not given with the values); in the data active = fluorescence inhibition mostly above about 23%, no sharp cut-off; inactive = mostly below about 17%
Mtb betalactam: beta-lactam sensitization of Mtb H37Rv. M. tuberculosis H37Rv growth with meropenem, percent inhibition. inhibition, % at 25 µM. 330,000 tested, 0.27% active. AID 434955; call rule not given here;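 also: growth measured after seven days incubation then overnight dye step; 0% = bacteria only wells and 100% = bacteria with antibiotic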
Mtb FBA inh: inhibitors of M. tuberculosis fructose-bisphosphate aldolase. 360,000 tested, 2.3% active. inhibition, % at 1 µM. P9WQA3. purified M. tuberculosis FBA, fluorescence read-out; in the data active = inhibition above about 27%;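 also: 0% = vehicle and 100% = reference inhibitor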
Target sequence (P9WQA3 whole entry, looked up): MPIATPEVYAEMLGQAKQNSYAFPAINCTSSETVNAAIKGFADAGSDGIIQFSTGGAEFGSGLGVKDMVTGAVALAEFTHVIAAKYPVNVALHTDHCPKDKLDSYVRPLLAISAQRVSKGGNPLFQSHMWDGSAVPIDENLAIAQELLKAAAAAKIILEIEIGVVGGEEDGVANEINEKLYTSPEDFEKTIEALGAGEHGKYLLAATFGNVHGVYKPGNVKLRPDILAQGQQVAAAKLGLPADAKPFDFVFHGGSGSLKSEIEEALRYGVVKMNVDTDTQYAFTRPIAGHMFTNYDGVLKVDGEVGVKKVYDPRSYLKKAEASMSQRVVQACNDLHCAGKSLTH
GDH-TPI inh: GDH-TPI coupled enzyme inhibition counter-screen; GDH-TPI coupled enzyme counterscreen, NADH absorbance; 360,000 tested, 1.2% active; inhibition, % at 4.8 µM; in the data active = inhibition above about 30%;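 also: 0% = DMSO wells and 100% = wells lacking the enzyme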
DUSP3 inh: inhibitors of human VHR1 phosphatase (DUSP3); 290,000 tested, 0.52% active; recombinant VHR phosphatase, pNPP absorbance; inhibition, % at 13.3 µM; P51452; in the data active = inhibition above about 50%
Target sequence (P51452 whole entry, looked up): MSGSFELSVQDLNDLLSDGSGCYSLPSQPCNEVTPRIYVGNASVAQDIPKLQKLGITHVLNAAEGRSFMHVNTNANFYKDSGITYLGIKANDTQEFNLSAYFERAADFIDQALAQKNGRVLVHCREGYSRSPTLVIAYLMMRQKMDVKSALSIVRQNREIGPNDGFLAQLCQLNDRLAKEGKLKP
Numbers without * were called inactive; . = no result shown; + = active, no number; ! = a repeat was not active. Compounds with a hit are over-represented: about 3.6% of the library has one in this group of screens.

SMILES	Mtb hypoxia inh	Mtb betalactam	Mtb FBA inh	GDH-TPI inh	DUSP3 inh
CC(=O)N=c1c(C#N)cc2c(=O)n3cccc(C)c3nc2n1Cc1ccco1	10	-1	+	9	50
COc1cc(/C=N/N=C2/NC(=O)C(Cc3ccc(F)cc3)S2)ccc1O (stereo unspecified)	.	5	3	42*	11
O=C(NCC(=O)N(c1ccccc1)C(C(=O)NC1CCCC1)c1cccnc1)c1cccs1 (stereo unspecified)	1	1	2	13	53*
O=C(NC1CCCCCC1)c1cc2c(=O)n3ccccc3nc2s1	-9	1	+	18	26
CCc1cc2c(=O)c(-c3nc4ccccc4n3C)c(COCC(=O)O)oc2cc1O	14	9	-2	20	-1
CC1(C)SC(=S)N(/N=C/c2ccccc2)C1N(O)C(=O)Nc1ccc([N+](=O)[O-])cc1 (stereo unspecified)	.	2	-3	42*	-14
Cc1cc(OCc2cn3cccnc3n2)ccc1Cl	-8	-3	8	6	3
CC1=C(C#N)C(C=NOCc2ccc(F)cc2Cl)CC(=O)N1 (stereo unspecified)	4	.	.	.	.
CC(=NNc1ccccn1)c1ccc(OC(F)F)cc1	-15	.	.	.	.
CC(/C=C/c1ccccc1)=NNc1nc2c(c(=O)[nH]c(=O)n2C)n1CCO	-3	.	.	.	.
COc1ccccc1CNCc1ccc(OC)c2ccccc12	2	2	2	-6	.
Cc1nn(-c2ccccn2)c(N)c1N=O	14	-2	-7	16	0
O=C(Nc1nnc(SCc2ccc(F)cc2)s1)c1ccco1	-3	-7	1	41*	31
COCc1cc(=O)[nH]c(Nc2nc3ccc(C)cc3o2)n1	-19	97	7	34*	-12
O=C(/C=C\c1ccco1)Nc1nc(-c2ccc3ccccc3c2)cs1	-5	0	2	36*	0
O=C(NCCCn1ccnc1)/C(=C/c1ccc(Cl)cc1)NC(=O)c1ccccc1	15	0	1	-5	28
COc1ccc2c(C#CCCO)c(-c3ccc(S(C)(=O)=O)cc3)sc2c1	6	2	+	29	.
Cc1cccc(C)c1NC(=S)N/N=C/c1ccc(C(=O)O)cc1	.	-4	5	45*	9
CCn1c(C)csc1=NC(=O)c1ccccc1	.	12	-8	34*	7
CCOC(=O)c1cc2c(=O)n3ccccc3nc2n(CC2CCCO2)c1=NC(=O)/C=C/c1ccccc1 (stereo unspecified)	-4	41	+	26	12
O=c1[nH]c(N/N=C/c2ccccc2Br)nnc1-c1ccccc1	.	7	0	39*	7
CCCCn1nc2cc(C(=O)NCc3ccccc3)ccc2c1OCC	16	50	68*	1	34
CCCOc1ccc(C2C(=O)N(C3CCCCC3)CC(=O)N2CCC)cc1OC (stereo unspecified)	1	-7	31*	-11	19
CCOc1ccc(N2C(=O)NC(=O)C(=Cc3ccc(N4CCCCC4)o3)C2=O)cc1	40*	.	.	.	.
CC=C(C)C(=O)OC1CC(C)(C)CC2C3=CCC4[C@@]5(C)CCC(OC6OC(C(=O)O)C(O)C(OC7OCC(O)C(O)C7OC7OC(CO)C(O)C(O)C7O)C6OC6OC(CO)C(O)C(O)C6O)[C@@](C)(CO)C5CC[C@]4(C)[C@]3(C)CC(O)[C@@]12CO (stereo partly specified)	17	.	.	.	.
SMILES	Mtb hypoxia inh	Mtb betalactam	Mtb FBA inh	GDH-TPI inh	DUSP3 inh
CCN(C(=O)COC(=O)c1ccc(O)cc1)c1cccc2ccccc12	5	1	0	1	.
COC(=O)C1CCN(Cc2cc(=O)oc3cc(OC)ccc23)CC1	5	15	22	24	33
COc1cc(/C=N/N=C2/NC(=O)C(c3ccccc3)S2)ccc1O (stereo unspecified)	.	2	-4	54*	17
C=CCn1cc(C(=O)OC)c(=O)c2cc(S(=O)(=O)N(CC)CC)ccc21	17	3	-1	7	6
Cc1cccc(Nc2nc(-c3ccncc3)cs2)c1	12	81	-2	0	51*
Cn1ccc2c(-c3ccc(C(=O)O)cc3)cc3c(c21)C1CCC3O1 (stereo unspecified)	.	.	+	.	.
O=C(N/N=C\c1c[nH]c2ccccc12)c1ccc(O)cc1	.	1	0	32*	20
CNc1nnc(-c2ccc(N(C)C)cc2)s1	0	3	+	46*	13
NS(=O)(=O)c1ccc(NC(=O)Cc2cccs2)cc1	15	-2	0	-1	17
COc1cc(C=C2NC(=O)NC2=O)ccc1O	.	.	4	35*	.
CCCCCc1cc(O)c2c(C)cc(=O)oc2c1	0	-1	3	22	-1
Cn1c(=O)c2cc(NC(=S)NCc3ccccc3F)ccc2n1Cc1cccc(C(F)(F)F)c1	.	.	21	6	.
CC1CCc2nc(C(C#N)=Cc3ccncc3)sc2C1 (stereo unspecified)	4	.	.	.	.
CC(=O)c1ccc(NC=CC(=O)c2ccc(C)cc2)cc1	-1	.	.	.	.
Cc1cc(Nc2nc3ccccc3[nH]c2=O)n(-c2ccccc2)n1	.	-3	4	43*	9
COc1ccc(CNC(=O)Nc2ccc3c(c2)c(=O)n(C)n3Cc2cc(C)cc(C)c2)cc1	.	.	168*	11	.
CC(Cn1nnc([N+](=O)[O-])n1)=NNC(=O)c1ccc(O)cc1	16	.	.	.	.
COc1ccc(OC)c(C=NNC(=O)CCc2ccc(O)c(O)c2)c1	18	.	.	.	.
Cc1ccc(C(=O)NC(=Cc2cccs2)C(=O)NCCCn2ccnc2)cc1C	-1	.	.	.	.
Cc1cc(-n2c(=O)c(C#N)cc3c(=O)n4cccc(C)c4nc32)no1	3	-9	+	-7	-10
Cc1cccn2c(=O)c3cc(C(=O)NC4CCCCCC4)sc3nc12	-3	1	27	4	22
COc1ccc(CCNC(=O)c2cc3c(=O)n4cccc(C)c4nc3n(CC3CCCO3)c2=N)cc1 (stereo unspecified)	-2	18	20	5	-2
CN=C1c2cc3c(Br)c(OC)ccc3n2CCN1C	9	35	0	32*	6
CCCCCCSc1ccc(C2N[C@@](CC(C)C)(C(=O)OC)C3C(=O)N(CC)C(=O)C23)cc1 (stereo partly specified)	6	.	.	.	.
COc1ccc(/C=C2\SC(=O)N(CC(=O)Nc3cccc(C)c3)C2=O)cc1O	1	4	-2	47*	12
SMILES	Mtb hypoxia inh	Mtb betalactam	Mtb FBA inh	GDH-TPI inh	DUSP3 inh
CCN1CCN(c2ccc(S(=O)(=O)N3CCOCC3)cc2NC(=O)/C=C/c2ccc(OC)c(OC)c2)CC1	.	6	5	34*	.
CSc1nc2c([nH]1)c(=S)n(C)c(=O)n2C	2	.	1	34*	.
COc1ccc(-c2c(-c3cc(OC)cc(OC)c3)n(C)c3ccc(-c4ccc5cc[nH]c5c4)cc23)cc1	3	0	114*	35*	.
CC(C)(C)C(=O)CSc1ncccn1	-8	0	2	5	10
CC(=O)Nc1ccc(-c2cc(C(=O)O)c3cc4ccccc4cc3n2)cc1	.	.	24	3	.
COc1ccccc1-n1c(=S)sc2c(=O)n(Cc3ccco3)c(SC)nc21	3	74	0	40*	-12
Cc1ccc2c(CN3CCN(S(=O)(=O)c4ccc(Cl)cc4)CC3)cc(=O)oc2c1C	-3	.	5	-1	.
COc1ccc(-c2cc3ccc(OCc4nn[nH]n4)cc3oc2=O)cc1OC	16	2	11	42*	40
O=C(Cc1ccccc1)c1ccc(N2CCOCC2)cc1	.	.	6	37*	.

Compound activity (PubChem BioAssay)
